Pf Dd2 inh: inhibitors of Plasmodium falciparum Dd2 growth. 120,000 tested, 4.3% active. P. falciparum Dd2 growth, SYBR Green, 72 h. Potency, µM (highest dose often 28.9 µM), usual class: inhibitors. AID 1347417; active means well fitted inhibition curve with a large enough effect; further: nearly all actives have a fitted effect of over 65% in size
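Readout: SYBR Green fluorescence, 485 nm excitation, 535 nm emission, after ~16 h lysis at 37C. Before that, Dd2-infected red cells (2.5% hematocrit) grew 72 h with compound, 29 uM top final concentration.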
Large screens that a line does not name were inactive. The full list was thinned out, with hits kept by preference.

O=C1CC(c2ccccc2)N(C(=O)C2CC2)CCCN(C(=O)c2ccc3ccccc3n2)CCN1 (stereo not drawn)	none
CCOc1ccccc1NC(=O)N1CCCCCCNC(=O)CC1c1ccccc1 (stereo not drawn)	none
Cc1cnc(-c2ccncc2)n1C1CCCN(C(=O)C2(c3ccccc3)CC2)C1 (stereo not drawn)	none
Cc1nc(C)c(C(=O)N2[C@@H]3CC[C@H]2CC(NC(=O)c2ccncc2)C3)s1 (stereo partly drawn)	none
CSc1cccc(NC(=O)O[C@@H]2CC[C@]3(C)C(CC[C@@H](O)[C@H]3CC(=O)N3CCCC3)[C@]2(C)CO)c1 (stereo partly drawn)	Pf Dd2 inh 5µM
O=C1CCCCC(CNC(=O)c2cn[nH]c2-c2ccccc2)N1 (stereo not drawn)	none
O=C(O)c1cc2c(s1)CN(C1CCCC1)C2	none
Cc1csc(NC(=O)C2CC(=O)N(c3n[nH]c4cc(Br)ccc34)C2)n1 (stereo not drawn)	none
Cc1oc2c(c1C(=O)N1CCN(c3ccccc3)CC1)CN(Cc1ccccc1)CC2	Pf Dd2 inh 5µM
COc1cccc(CCC(=O)NCCC2CCN(C(=O)Nc3ccc(C)c(F)c3)CC2)c1	none
CC(=O)N1CCC(N2CCC3(CC2)CC(C(=O)N2CCOCC2)N(C)C3)CC1 (stereo not drawn)	none
Cc1nn(-c2ccccc2)c(Oc2ccccc2F)c1CCC(=O)NCC(C)C	none
CC1=C[C@@H](CNC(=O)c2cccnc2)[C@H](C(C)C)C[C@H]1CC(=O)N1CCN(C)CC1	none
Cc1cccc(C(=O)Nc2cc(-c3nc4cccnc4s3)ccc2C)c1	none
COc1ccc(-c2cnc(NC(=O)Cc3ccccc3)c3c2CCO3)cn1	none
CC(C)C(NC(=O)C1CCN(C(=O)C2CC2)CC1)c1nccn1C (stereo not drawn)	none
COc1ccc(-c2noc(C(=O)N(C)C)c2[C@H](C)O)cc1	none
O=C(O)C1=NOC2CN(Cc3cccnc3)CC12 (stereo not drawn)	none
C#CCNC(=O)c1nc(-c2cccnc2)c2ccccn12	none
CCC1Oc2ccc(NC(=O)Cc3ccc(F)cc3)cc2CN(Cc2ccc(Cl)cc2)C1=O (stereo not drawn)	none
COCCNC(=O)[C@@H]1C[C@H](Oc2cccnc2)CN1C(=O)c1cnc(C)cn1	none
COc1cccc(CN2CCOC[C@H](Oc3cccnc3)C2)c1	none
Cc1ccc(C)c(C(=O)N2CC(C(=O)NC3CCCCC3)C3(CCOCC3)C2)c1 (stereo not drawn)	none
CCNC(=O)c1cccnc1OC1CCN(C(=O)c2cc(C)ccc2C)C1 (stereo not drawn)	none
Cc1noc(C)c1-c1cc2c(cc(C)n2C)c(-c2ccccc2)n1	none
COc1ccc(Nc2nc3ccc(Cl)cc3nc2-n2nc(C)cc2C)cc1	none
COc1ccc2[nH]c3c(c2c1)CCNC31CCN(C(=O)CC(C)C)CC1	Pf Dd2 inh 7.9µM
CC(C)(C)NC(=O)N1C[C@@H](Oc2cccnc2)C[C@H]1C(=O)N1CCOCC1	none
CN1C(=O)C2(CCN(Cc3cccc4ccccc34)C2)c2ccccc21 (stereo not drawn)	Pf Dd2 inh 13µM
CCN1c2cc(C(=O)Nc3cc(C)ccc3OC)ccc2C(=O)N2CCCCCC21 (stereo not drawn)	Pf Dd2 inh 6.3µM
Cc1ccccc1C(=O)N1CCCN(c2nc3ncccc3o2)CC1	none
CC(C)C(=O)N1C[C@@H]2CCCN3CCC[C@@H]([C@H]23)[C@H]1CCCC(=O)NCC1CC1	none
Cc1ccc(C)c(NC(=O)CN2C(=O)C(C)(C)c3ccccc32)c1	none
COc1ccc2c(c1)OCC(C(=O)NCCNc1cc(C)ccn1)C2 (stereo not drawn)	none
CN1CCN(c2ccc(-c3cn(C)c(=O)n4cc(COc5ccnn5C)nc34)cn2)CC1	none
CCC(=O)Nc1ccc2nnc(-c3ccc(C(=O)Nc4ccc5c(c4)OCCO5)cc3)n2c1	Pf Dd2 inh 0.282µM
CCOC(=O)c1ccc(NC(=O)CCc2c(C)nc3c(-c4ccc(F)cc4)c(C)nn3c2C)cc1	Pf Dd2 inh 3.5µM
CC1CCc2c(sc(NC(=O)C3c4ccccc4Oc4ccccc43)c2C(=O)OC(C)C)C1 (stereo not drawn)	none
O=C(Cc1ccccc1)N1CCOC2(CCN(C(=O)c3ccccc3)CC2)C1	none
Cc1ccc(C)c(CSc2nc(-c3ccccc3F)nc3c2Cc2c(CO)cnc(C)c2O3)c1	Pf Dd2 inh 8.9µM
Cn1cnc(S(=O)(=O)N[C@H]2CCN(C(=O)c3ccco3)[C@H](C(=O)N[C@H](Cc3ccccc3)C(N)=O)C2)c1	none
CCC1(O)CCC12CCN(C(=O)c1cccs1)CC2 (stereo not drawn)	none
Cc1ccc(C)c(NC(=O)CN2C(=O)C3(SCC(=O)N3c3ccc(C)c(C)c3)c3ccccc32)c1 (stereo not drawn)	Pf Dd2 inh 11.2µM
O=C(c1ccc(C2CCCNC2)cc1)N1CCC(Oc2cccc(F)c2)CC1 (stereo not drawn)	Pf Dd2 inh 13µM
COc1ccc(CN(C(=O)Nc2ccc(C)c(F)c2)C2CCN(C(C)=O)CC2)cc1	none
COc1cccc(N2CC(C(=O)NCC(F)F)NC2=O)c1 (stereo not drawn)	none
COC(=O)COc1ccc(C(=O)N[C@@H]2CN(C(=O)NC(C)C)CCC[C@H]2O)cc1	none
COc1ccc(NC(=O)c2sc3nc(-c4ccc(OC)cc4)cc(C(F)(F)F)c3c2N)cc1	none
Cc1ccc(NC(=O)N2CCC(CCNC(=O)C3CCC3)CC2)cc1F	none
COc1ccc(-c2noc(CC3CCN(C(=O)c4ccc5c(c4)OCO5)CC3)n2)cc1	Pf Dd2 inh 11.2µM
CCCCS(=O)(=O)N1CCn2nc(C(O)c3nccn3C)cc2C1 (stereo not drawn)	none
CCOc1ccc(S(=O)(=O)c2cn(CC)c3ccc(F)cc3c2=O)cc1	none
O=C(c1cncc(Br)c1)N1CCC(c2nc(C3CCOCC3)no2)CC1	none
CCOc1ccccc1CNC(=O)c1noc(-c2ccc3c(c2)OCO3)n1	none
Cc1ccc(CN2CCC3(Cc4ccccc4NC3=O)C2)cc1 (stereo not drawn)	Pf Dd2 inh 8.91µM
O=C(CN1CCCCCCC1)N1CCn2cncc2C1	none
COc1ccc(NC(=O)c2ccc3c(c2)OCCN(Cc2ncccn2)C3)cc1F	none
COc1ccc(CN2CCCC(c3nn(-c4ccc(OC)cc4)c(=O)[nH]3)C2)cc1 (stereo not drawn)	none
CC(=O)Nc1cccc(OCc2nnc(C(=O)N3CCC[C@@H]3c3ccc(Br)cc3)n2Cc2ccccc2)c1	none
CCN1C(=O)C2(CCN(S(=O)(=O)c3ccc(C(F)(F)F)cc3)CC2)c2ccccc21	none
COC(=O)CCCNC(=O)[C@@H]1[C@@H](NC(=O)NC2CCCCC2)CCN1C(=O)CC(C)(C)C	none
Cc1ncsc1CN1CC(CO)C2(CCNCC2)C1 (stereo not drawn)	none
O=C(C1CCCC1)N1CC2(CCN(C3CCCCC3)C2)Cc2ccccc21 (stereo not drawn)	Pf Dd2 inh 10µM
COc1cc(CN2CCc3nc(N4CCN(c5ncccn5)CC4)ncc3C2)cc(OC)c1OC	Pf Dd2 inh 7.9µM
COc1ccc(CC(=O)NCCc2sc(-c3ccc(Cl)cc3)nc2C)cc1OC	none
O=S(=O)(c1cccs1)N1CCc2nc(C3CC3)nc(-c3ccc(Cl)cc3)c2C1	none
O=C1CC(c2noc(-c3ccccc3)n2)CN1c1ccc(F)c(Cl)c1 (stereo not drawn)	none
COCCn1cc(CN2CCN(c3ccccn3)CC2)ccc1=O	none
Cc1cc(N)n(CC(=O)N2CCC(O)(CN3CCOCC3)C(C)(C)C2)n1 (stereo not drawn)	none
CCC(C(=O)Nc1cc(-c2nc3cccnc3s2)ccc1C)c1ccccc1 (stereo not drawn)	Pf Dd2 inh 10µM
CC(C)(C)OC(=O)N1CCC(c2c(C(=O)N3CCN(C(=O)c4ccco4)CC3)cnn2-c2ccccc2)CC1	none
CCn1cc(S(=O)(=O)c2cccc(C)c2)c(=O)c2cc(F)c(N3CCCC(C)C3)cc21 (stereo not drawn)	none
COc1ccccc1CNS(=O)(=O)c1cc(Br)cc2c1N(C(=O)C1CC1)CC2	none
COc1ccc(NC(=O)CSc2c3c(nc4ccccc24)CCC3)cc1Cl	none
O=C(O)c1ccc(CN2CC[C@@H](c3ccc4ccccc4c3)[C@H](O)C2)cc1	none
O=C(NCCc1cnc[nH]1)[C@@H]1C[C@H]2C(=O)NCCCCCCN(S(=O)(=O)c3ccccc3)[C@H]2C1	none
